Screening data from PubChem BioAssay.
The list is not random: actives were taken first. Their share in the collection is about 21%.
Pf growth 96h: inhibits malaria parasite growth, 96 h | P. falciparum luciferase reporter growth, 96 h | Potency, µM (series often up to 28.7 µM), usual class: inhibitors | 320,000 tested, 6.9% active
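Delayed-death screen, second-generation endpoint: infected erythrocytes, 2% hematocrit, 0.05% parasitemia final; 96 hours at 37 C, 5% CO2; luciferase detection reagent; luminescence decrease equals reduced growth.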
Pf growth 48h: inhibits P. falciparum growth in the first generation, 48 h | P. falciparum luciferase growth in erythrocytes, 48 h | Potency, µM (series often up to 28.7 µM), actives largely listed as inhibitors | 310,000 tested, 5.9% active | AID 504832
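Here the parasites carry a stable luciferase gene and grow inside erythrocytes in Albumax-based RPMI medium with compound for one erythrocytic cycle. Activity is scored as loss of luminescent signal.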
NS1 function inh: inhibitors of influenza NS1 protein function; AID 2326; 270,000 tested, 0.4% active; Potency, µM (series often up to 46.1 µM); calls by dose curve; further: actives are rising curves; nearly all actives have a fitted effect of over 50% in size
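A cell-based growth assay was used: compounds that relieve NS1-induced slow growth of budding yeast raise OD600. Assay medium was yeast nitrogen base with ammonium sulphate and -URA supplement, pH 6.0, with 2% galactose.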
Shiga inhibitor: inhibitors of Shiga toxin in Vero cells; 290,000 tested, 9.2% active; AID 2315; inhibition, % at 38.7 µM; Vero cells, Shiga toxin protein synthesis inhibition reporter; in the data active means inhibition mostly above about 28%, no sharp cut-off; inactive means mostly below about 43%
SARS PLpro yeast: inhibitors of SARS-CoV papain-like protease in yeast | S. cerevisiae expressing SARS-CoV PLpro, growth rescue | 330,000 tested, 0.19% active | Potency, µM (highest dose often 32.9 µM), actives largely listed as activators; calls by dose curve; further: nearly all actives have a fitted effect of over 55% in size
CHX counter: affects cycloheximide protein synthesis inhibition readout, counter-screen | 300,000 tested, 12% active | AID 2314 | max response, % | cell reporter, cycloheximide protein synthesis inhibition counterscreen; in the data active means max response mostly above about 13%, no sharp cut-off; inactive means mostly below about 14%; further: read at 38.3 µM for the half of the compounds with a filed dose
Numbers stand for hits; i = inactive; ? = inconclusive; nt = no result shown; [ ] = another dose, or the depositor's remark. Unless noted, the call rests on the fitted dose curve; in most records, active means well fitted inhibition curve with a large enough effect; inconclusive means small, poorly fitted or top-dose-only effect, or another doubt; inactive means no such curve, though single readings can be large or run the other way.

SMILES | Pf growth 96h | Pf growth 48h | NS1 function inh | Shiga inhibitor | SARS PLpro yeast | CHX counter
N=c1oc2ccccc2cc1C(=O)Nc1cccc(F)c1 | ? | i | i | 73.2 | i | 40.7
CC(NC(C)c1ccccc1Cl)C(=O)Nc1cccc(S(=O)(=O)N2CCCCC2)c1 (stereo unspecified) | 13µM | 10µM | nt | nt | i | nt
Cc1ccc(C23CC4CC(CC(C(=O)N5CCOCC5)(C4)C2)C3)cc1 | i | nt | i | i | i | i
CSc1nc2ccc(Br)cc2[nH]1 | ? | i | i | i | i | i
COc1ccc(S(=O)(=O)Nc2cc3c4c(c2)C(C)C(=O)N4CCC3)cc1OC (stereo unspecified) | i | i | nt | nt | i | nt
O=C(COC(=O)c1ccccc1)c1ccc(Br)cc1 | i | i | i | 115 | i | 47
CC1CCC(NCCNC(=O)c2ccco2)CC1 (stereo unspecified) | ? | i | i | i | i | i
O=C1CC(c2ccco2)CC2=C1C(c1ccc(O)cc1)n1nc(C(F)(F)F)nc1N2 (stereo unspecified) | nt | nt | nt | i | nt | i
COc1cc(SC)ccc1C(=O)N(CC(=O)Nc1ccccc1Br)Cc1ccco1 | ? | ? | nt | nt | i | nt
CC(C)c1nnc(NC(=O)CC(=O)Nc2ccccc2C(=O)O)s1 | i[5.75 µM] | i | i | i | i | i
C/C(Cn1nnc([N+](=O)[O-])n1)=N\NC(=O)c1ccccc1O | ? | ? | i | 51.7 | i | 32.4
CCCn1cc(CN2CCCC(C(=O)c3cccc(OC(C)C)c3)C2)c(C)n1 (stereo unspecified) | i | ? | i | i | i | i
COc1ccc2[nH]c(C)c(CCNC(=S)Nc3cccc(C)c3)c2c1 | ? | ? | i | i | i | i
CCOC(=O)Cc1nn(C)c(=O)c2ccccc12 | 5.2µM | i | i | i | i | i
O=S(=O)(Nc1cccc2cccnc12)c1ccccc1Br | nt | nt | nt | i | nt | 28.4
CCN(CC)c1ccc(/C=N/NC(=O)c2cccc(S(=O)(=O)Nc3ccccc3OC)c2)cc1 | i | ? | i | i | i | i
COc1ccc(N(CC(C)C)S(=O)(=O)c2nnc(NC(=O)c3ccco3)s2)cc1 | ? | ? | i | i | i | i
Cc1nnc(SC(C)C(=O)Nc2ccc(Cl)cc2Cl)[nH]c1=O (stereo unspecified) | nt | nt | nt | nt | i | nt
COc1ccc2cc(CN(CCc3ccccc3)Cc3nnnn3CC3CCCO3)c(=O)[nH]c2c1 (stereo unspecified) | i | 9.3µM | i | i | i | i
Cc1cc(/C=C2\SC(=S)N(Cc3ccco3)C2=O)c(C)n1-c1ccccc1 | ? | ? | ? | 80.3 | i | 73.2
COc1cccc(NC(=S)N2CCCC2c2ccc(OC)c(OC)c2)c1 (stereo unspecified) | i | ? | nt | 52.2 | i | 32.5
COC(=O)c1sccc1NC(=O)COc1ccc(Cl)cc1Cl | ? | i | i | i | i | i
COc1ccc(C)cc1-n1nc2ccccc2n1 | ? | i | i | i | i | 25.9
COC(=O)N/N=C\c1cccc(OC(=O)c2cccs2)c1 | i | i | nt | i | i | i
CC(=O)c1ccc(OCc2ccccc2)c(C)c1O | i | i | i | i | i | 29.2
SMILES | Pf growth 96h | Pf growth 48h | NS1 function inh | Shiga inhibitor | SARS PLpro yeast | CHX counter
C(=N\n1c2ccccc2c2ccccc21)/c1ccccc1 | i | i | i | i | i | i
O=C(COC(=O)C1CCCCC1)Nc1cccc(F)c1 | nt | nt | nt | nt | i | nt
CC(C)c1ccccc1NC(=S)NN(Cc1ccccc1)c1ccccc1 | 12µM | ? | i | i | i | i
CCOC(=O)c1cnc2c(ccc3ccccc32)c1NCCO | ? | i | i | 38 | i | i
C=CCn1c(SCC(=O)c2c(N)n(C3CC3)c(=O)[nH]c2=O)nnc1-c1ccoc1C | ? | 9.3µM | nt | nt | i | nt
COC(=O)C1Cc2c([nH]c3ccccc23)C2(CCN(Cc3ccccc3)CC2)N1 (stereo unspecified) | ? | i[0.00184 µM] | i | i | i | i
COc1cccc(NC(=O)C2CCN(Cc3cnn(-c4ccccc4)c3-n3cccc3)CC2)c1 | ? | nt | i | i | i | 51
COc1ccc(C(=O)OCC(=O)c2c(N)n(C)c(=O)n(C)c2=O)c(OC)c1OC | nt | nt | nt | nt | i | nt
O/C(=C\Sc1nnc(Cc2ccccc2)o1)c1ccc(Br)cc1 | i | i | i | i | i | i
O=C(Nc1ccccc1)c1ccc2c(c1)OCCO2 | i | i | i | 70 | i | 41
COc1cc(NC(=O)CSc2nc3[nH]c(=O)cc(O)c3s2)cc(OC)c1OC | i | i | nt | nt | i | nt
Cc1cccc(C(=O)Nc2c(C(=O)N(C)C)cnn2-c2ccccc2)c1 | i | i | i | i | i | i
CCc1ccc(NC(=O)COc2coc(CN3CCN(c4ccccc4)CC3)cc2=O)cc1 | ? | 5.2µM | nt | nt | i | nt
CCOc1cc(/C=C2\SC(=S)N(NS(=O)(=O)c3ccccc3)C2=O)ccc1O | i | i | i | i | i | i
Cc1cc(C)c(C#N)c(SCC(=O)Nc2ccc3c(c2)OCO3)n1 | i | i | i | 28 | i | 26
Cc1c(Br)c([N+](=O)[O-])nn1CC(=O)Nc1sc2c(c1C(=O)OC(C)C)CCCC2 | i | ? | i | 123 | i | i
Cc1cc(C)cc(C(=O)Nc2cc3c4c(c2)CC(=O)N4CCC3)c1 | i | i | nt | nt | i | nt
COc1ccc2c(c1)CCc1cn[nH]c1-2 | i | i[0.00184 µM] | i | i | i | 12.9
Cc1ccnc(NC(=O)Nc2ccc3c(c2)N(C)C(=O)CS3)c1 | 13µM | i | ? | 156 | i | 83
C/C(=N\NC(=O)COc1ccc(C#N)cc1)c1ccc(N2CCOCC2)cc1 | i | i | i | 26 | i | i
Cc1cccc(NCc2ccc(N(C)C)cc2)n1 | ? | i | i | 91 | i | 45
CC(/C=C/C=C/c1ccccc1)=N\NC(=O)c1cccnc1 | ? | i | nt | i | i | i
CCC(CO)NCc1ccc(OCC(=O)Nc2cccc(C(F)(F)F)c2)c(OC)c1 (stereo unspecified) | i | i | i | i | i | i
COc1ccc(/C=C(/NC(=O)c2ccccc2)C(=O)N2CCCC2)cc1 | i | i | i | i | i | i
O=C(N/N=C\c1ccc(-c2cccc(Cl)c2)o1)C(=O)NC1CCCC1 | i | i | i | i | i | i
O=CC1=C(c2ccccc2)Oc2ccccc2O1 | ? | i | i | 94 | i | 38
COc1cc(N2CCOCC2)ccc1/C=C1\C(=O)NC(=O)N(C2CCCCC2)C1=O | i | ? | i | i | i | i
CC(=O)NNc1ncnc2c1cnn2-c1ccc(C)cc1 | ? | i | nt | 85.7 | i | 36.7
Cc1cc(=O)c2cc(C(=O)c3ccccc3)ccc2[nH]1 | ? | 13.1µM | i | i | i | 9.4
